Experimental findings from PubChem BioAssay AID2283193 (EPA ToxCast) are described below.

The structures appear in SMILES notation. Results filed as inconclusive are left out. Active and inactive are the calls of the source. Rule for the calls: active = hit-call score of the fitted dose curve at least 0.9, where 1 is the maximum; inconclusive = response in the unintended direction; inactive = score below 0.9.

Sequence of human Protein Kinase C, zeta (PKCz), PRKCZ (gene 5590) (Q05513 whole entry, looked up): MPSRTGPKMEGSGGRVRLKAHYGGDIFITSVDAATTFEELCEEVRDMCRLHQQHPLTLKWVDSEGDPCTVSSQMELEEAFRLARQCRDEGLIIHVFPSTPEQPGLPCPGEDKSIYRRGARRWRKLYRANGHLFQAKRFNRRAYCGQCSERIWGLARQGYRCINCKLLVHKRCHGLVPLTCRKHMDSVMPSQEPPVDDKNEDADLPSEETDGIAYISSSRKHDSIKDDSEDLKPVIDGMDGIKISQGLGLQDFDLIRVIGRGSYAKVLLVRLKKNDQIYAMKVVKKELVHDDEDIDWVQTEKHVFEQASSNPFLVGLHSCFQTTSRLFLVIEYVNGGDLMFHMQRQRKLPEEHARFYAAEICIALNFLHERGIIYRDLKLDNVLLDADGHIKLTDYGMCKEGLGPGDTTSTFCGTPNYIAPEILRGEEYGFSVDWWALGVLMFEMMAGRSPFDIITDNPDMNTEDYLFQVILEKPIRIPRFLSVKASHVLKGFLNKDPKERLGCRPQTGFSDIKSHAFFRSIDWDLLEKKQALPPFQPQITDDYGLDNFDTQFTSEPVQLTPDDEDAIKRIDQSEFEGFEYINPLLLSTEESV

This test deals with human Protein Kinase C, zeta (PKCz), PRKCZ (gene 5590) (UniProt Q05513). Description: NVS_ENZ_hPKCz: NovaScreen (NVS) Enzymatic Assay for human Protein Kinase C, zeta (PKCz). The procedure:
NVS_ENZ_hPKCz is a biochemical, single-readout assay that uses extracted gene-proteins in a cell-free assay. Measurements were taken 1 hour after chemical dosing in a 384-well plate.NVS_ENZ_hPKCz is one of one assay component(s) measured or calculated from the NVS_ENZ_hPKCz assay. It is designed to make measurements of enzyme activity, a form of enzyme reporter, as detected with fluorescence intensity signals by Fluorescence and electrophoretic mobility shift technology.Data from the assay component NVS_ENZ_hPKCz was analyzed into 1 assay endpoint. This assay endpoint, NVS_ENZ_hPKCz, was analyzed in the positive analysis fitting direction relative to DMSO as the negative control and baseline of activity. Using a type of enzyme reporter, loss-of-signal activity can be used to understand changes in the enzymatic activity as they relate to the gene PRKCZ. Furthermore, this assay endpoint can be referred to as a primary readout, because this assay has produced multiple assay endpoints where this one serves a enzymatic activity function. To generalize the intended target to other relatable targets, this assay endpoint is annotated to the kinase intended target family, where the subfamily is serine/threonine kinase.
Binding assays used specific radioligands (tritiated, iodinated) with non-radioactive competitive displacement ligands in agonist or antagonist protocols (as indicated) and various reference compounds and inhibitors to titrate specific binding to receptors and transporters. Most enzyme assays (CYPs, kinases, phosphatases, proteases, HDACs) used recombinant protein and specific substrates (fluorescence mostly, some colorimetric and radioactive) and inhibitors, followed by a biochemical separation of substrate and product. All assays for the biochemical HTS were initially run in duplicate at a single concentration (10 uM for CYP450 assays and 25 uM for all others). Assay-chemical combinations meeting a pre-defined threshold (e.g., 30% inhibition and other criteria defined below) were then run in singleton concentration-response format with maximum concentration of 20 uM for CYPs and 50 uM for all others. Each assay was run with positive and negative controls, and concurrent controls on every plate. The follow-up (secondary) screen tested active chemical-pairs in concentration series, as well as a few additional assays not tested in the primary screen, some selected negative inactives, and several cases re-run in the concentration series for confirmatory purposes.
In the case of `COCC(C)N(C(=O)CCl)c1c(C)csc1C` (stereo not given), the result was inactive.

`S=C1NCCN1`: the compound was classed as inactive.

Take `CCOP(=S)(OCC)Oc1ccc2c(C)c(Cl)c(=O)oc2c1`: the compound was classed as inactive.

For the compound `COC(=O)c1ccccc1S(=O)(=O)NC(=O)N(C)c1nc(C)nc(OC)n1`, the result was inactive.

With `CCCCC(CC)COC(=O)c1ccccc1C(=O)OCC(CC)CCCC` (stereo not given), the outcome was inactive.
